What all share (design): scale not given: direction of the effect not stated beside the values
Assay [1] has as its target Protein translocase subunit SecA (Escherichia coli (strain K12)) (UniProt P10408). Nature of the assay: Assay to Identify E. coli SecA ATPase Inhibitors. Format: functional. As to conditions: 30 µM.
Assay [2] concerns the target T1, Ubiquitin-activating enzyme e1, putative (Leishmania donovani (strain BPK282A1)) (UniProt E9BSI1).
T1 sequence (whole entry): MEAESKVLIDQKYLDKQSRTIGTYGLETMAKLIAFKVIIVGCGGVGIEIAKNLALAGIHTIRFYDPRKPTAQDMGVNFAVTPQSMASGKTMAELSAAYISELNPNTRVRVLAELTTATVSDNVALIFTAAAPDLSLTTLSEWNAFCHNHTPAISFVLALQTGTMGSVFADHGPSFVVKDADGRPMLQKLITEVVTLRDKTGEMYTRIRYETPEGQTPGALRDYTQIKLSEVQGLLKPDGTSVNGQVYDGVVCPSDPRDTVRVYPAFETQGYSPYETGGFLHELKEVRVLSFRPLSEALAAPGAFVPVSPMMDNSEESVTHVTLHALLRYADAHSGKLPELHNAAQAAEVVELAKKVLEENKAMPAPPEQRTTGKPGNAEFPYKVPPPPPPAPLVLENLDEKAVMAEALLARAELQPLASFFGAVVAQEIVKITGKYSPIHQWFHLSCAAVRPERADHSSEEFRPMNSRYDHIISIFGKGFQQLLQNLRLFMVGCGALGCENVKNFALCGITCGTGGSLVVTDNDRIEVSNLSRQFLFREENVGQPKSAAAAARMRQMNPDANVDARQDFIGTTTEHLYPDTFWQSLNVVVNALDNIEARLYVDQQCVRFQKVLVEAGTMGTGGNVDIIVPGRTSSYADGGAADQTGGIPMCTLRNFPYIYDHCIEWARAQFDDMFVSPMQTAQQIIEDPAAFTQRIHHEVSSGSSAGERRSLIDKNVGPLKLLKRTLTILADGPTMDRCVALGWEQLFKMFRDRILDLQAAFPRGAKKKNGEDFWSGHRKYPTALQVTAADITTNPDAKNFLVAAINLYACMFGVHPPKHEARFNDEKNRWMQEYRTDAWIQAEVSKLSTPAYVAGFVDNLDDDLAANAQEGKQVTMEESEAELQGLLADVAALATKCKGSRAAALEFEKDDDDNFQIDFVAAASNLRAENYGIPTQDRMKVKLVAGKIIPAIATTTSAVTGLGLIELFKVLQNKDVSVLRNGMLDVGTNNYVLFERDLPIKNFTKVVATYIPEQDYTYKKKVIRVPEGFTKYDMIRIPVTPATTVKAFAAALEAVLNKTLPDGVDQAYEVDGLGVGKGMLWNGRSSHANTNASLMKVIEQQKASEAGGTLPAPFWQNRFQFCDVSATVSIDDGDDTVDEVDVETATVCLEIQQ
Nature of the assay: Leishmania donovani Ubiquitin Activating Enzyme (LdE1). The class given is functional. To be noted: 30 µM.

In assay [3] the target is AMP-activated protein kinase, AMPK (Homo sapiens) (UniProt P54646+O43741+P54619+Q9UGJ0+Q9Y478+Q13131+Q9UGI9). Nature of the assay: AMP-dependent Kinase enzyme assay. An in vitro enzyme assay that detects ADP turnover that is directly proportional to AMPK activity. This uses naive AMPK that is activated during the assay with MK-8722. The class given is functional. To be noted: 30 µM.

In assay [4] the target is Sialic acid-binding Ig-like lectin 9 (Homo sapiens) (UniProt Q9Y336). Nature of the assay: Hs-Siglec9 ALPHAscreen SOP 20170721. To be noted: 10 µM. For orientation: Alpha assays give light when donor and acceptor beads are brought close together.
The subject of the next assay is Trypanosoma cruzi. Nature of the assay: Trypanosoma cruzi phosphomannomutase and mannose-1-phosphate guanylyltransferase assay. Format: functional. To be noted: 10 µM.
The target of assay [5] is T2, Arginase-2, mitochondrial (Homo sapiens) (UniProt P78540).
T2 sequence (whole entry): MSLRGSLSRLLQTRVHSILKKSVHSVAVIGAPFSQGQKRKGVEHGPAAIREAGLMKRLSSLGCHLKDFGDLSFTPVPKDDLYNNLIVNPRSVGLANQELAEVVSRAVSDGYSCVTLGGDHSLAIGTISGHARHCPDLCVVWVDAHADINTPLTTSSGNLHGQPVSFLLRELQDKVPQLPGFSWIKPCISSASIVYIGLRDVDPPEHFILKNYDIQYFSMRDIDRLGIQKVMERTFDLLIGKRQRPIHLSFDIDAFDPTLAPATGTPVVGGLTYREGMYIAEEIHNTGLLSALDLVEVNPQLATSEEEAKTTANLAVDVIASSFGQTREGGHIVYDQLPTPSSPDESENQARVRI
Nature of the assay: in vitro enzyme assay to detect the production of urea directly proportional to the activity of Arginase II. Also: in the data most compounds retested in dose-response had high values. To be noted: 33.3 µM. The class given is functional.

Assay [6] concerns the target T3, Proteasome subunit beta (Trypanosoma cruzi) (UniProt O96673).
T3 sequence (whole entry): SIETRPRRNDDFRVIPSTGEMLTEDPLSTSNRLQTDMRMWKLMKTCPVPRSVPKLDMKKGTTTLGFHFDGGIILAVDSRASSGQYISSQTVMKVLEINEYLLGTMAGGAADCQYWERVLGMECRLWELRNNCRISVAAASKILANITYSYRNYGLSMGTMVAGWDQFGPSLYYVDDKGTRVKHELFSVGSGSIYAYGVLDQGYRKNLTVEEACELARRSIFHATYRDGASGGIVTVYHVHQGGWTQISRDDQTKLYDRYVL
Nature of the assay: Trypanosoma cruzi proteasome chymotrypsin-like activity (TcProtChymo) assay. Also: in the data most compounds retested in dose-response had high values. The class given is functional. To be noted: 9.37 µM.

The species named for a further assay is Homo sapiens. Nature of the assay: To identify inhibition of the IFN signalling (Jak-Stat) pathway via expression of an eGFP reporter gene under the control of an IFN-stimulated response element (ISRE) containing MxA promoter. Format: functional. As to conditions: 30 µM. (A reporter such as luciferase makes a cellular process visible.)
Assay [7] has as its target T4, Tyrosyl-tRNA synthetase, putative (Trypanosoma cruzi (strain CL Brener)) (UniProt Q4DSP6).
T4 sequence (whole entry): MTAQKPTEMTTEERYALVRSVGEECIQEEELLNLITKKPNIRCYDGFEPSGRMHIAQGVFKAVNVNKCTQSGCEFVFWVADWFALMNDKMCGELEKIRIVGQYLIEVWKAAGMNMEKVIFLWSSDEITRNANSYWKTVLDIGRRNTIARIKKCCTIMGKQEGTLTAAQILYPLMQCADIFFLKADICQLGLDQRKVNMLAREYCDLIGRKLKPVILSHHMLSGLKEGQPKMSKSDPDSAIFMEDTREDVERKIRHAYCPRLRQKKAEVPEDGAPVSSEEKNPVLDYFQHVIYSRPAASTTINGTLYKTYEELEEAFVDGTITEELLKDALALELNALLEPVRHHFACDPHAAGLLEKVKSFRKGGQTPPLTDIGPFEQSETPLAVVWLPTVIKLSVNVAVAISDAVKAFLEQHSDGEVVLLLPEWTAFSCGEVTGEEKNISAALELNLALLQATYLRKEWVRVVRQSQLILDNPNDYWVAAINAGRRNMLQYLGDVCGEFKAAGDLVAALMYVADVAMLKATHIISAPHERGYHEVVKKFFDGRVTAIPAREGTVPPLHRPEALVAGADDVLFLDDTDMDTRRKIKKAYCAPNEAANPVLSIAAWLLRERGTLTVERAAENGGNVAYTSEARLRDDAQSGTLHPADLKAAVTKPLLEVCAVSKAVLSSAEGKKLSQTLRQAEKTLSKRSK
Nature of the assay: Trypanosoma cruzi tyrosyl tRNA synthetase (TcYRS) _High Tyrosine SOP. Also: in the data most compounds retested in dose-response had high values. Format: functional. To be noted: 30 µM.

For assay [8], the target named is T4, Tyrosyl-tRNA synthetase, putative (Trypanosoma cruzi (strain CL Brener)). Nature of the assay: Trypanosoma cruzi tyrosyl tRNA synthetase (TcYRS) SOP. The class given is functional. As to conditions: 30 µM.
For assay [9], the target named is Chromo domain-containing protein 1 (Saccharomyces cerevisiae (strain ATCC 204508 / S288c) (Baker's yeast)) (UniProt P32657). Nature of the assay: ScCHD-1 Enzyme Inhibition Assay. Also: in the data most compounds retested in dose-response had high values. As to conditions: 30 µM. The class given is functional.

For some of these results: Entries with a potency or affinity are not part of this list.

Protein translocase subunit SecA (Escherichia coli (strain K12)), sequence (P10408 whole entry): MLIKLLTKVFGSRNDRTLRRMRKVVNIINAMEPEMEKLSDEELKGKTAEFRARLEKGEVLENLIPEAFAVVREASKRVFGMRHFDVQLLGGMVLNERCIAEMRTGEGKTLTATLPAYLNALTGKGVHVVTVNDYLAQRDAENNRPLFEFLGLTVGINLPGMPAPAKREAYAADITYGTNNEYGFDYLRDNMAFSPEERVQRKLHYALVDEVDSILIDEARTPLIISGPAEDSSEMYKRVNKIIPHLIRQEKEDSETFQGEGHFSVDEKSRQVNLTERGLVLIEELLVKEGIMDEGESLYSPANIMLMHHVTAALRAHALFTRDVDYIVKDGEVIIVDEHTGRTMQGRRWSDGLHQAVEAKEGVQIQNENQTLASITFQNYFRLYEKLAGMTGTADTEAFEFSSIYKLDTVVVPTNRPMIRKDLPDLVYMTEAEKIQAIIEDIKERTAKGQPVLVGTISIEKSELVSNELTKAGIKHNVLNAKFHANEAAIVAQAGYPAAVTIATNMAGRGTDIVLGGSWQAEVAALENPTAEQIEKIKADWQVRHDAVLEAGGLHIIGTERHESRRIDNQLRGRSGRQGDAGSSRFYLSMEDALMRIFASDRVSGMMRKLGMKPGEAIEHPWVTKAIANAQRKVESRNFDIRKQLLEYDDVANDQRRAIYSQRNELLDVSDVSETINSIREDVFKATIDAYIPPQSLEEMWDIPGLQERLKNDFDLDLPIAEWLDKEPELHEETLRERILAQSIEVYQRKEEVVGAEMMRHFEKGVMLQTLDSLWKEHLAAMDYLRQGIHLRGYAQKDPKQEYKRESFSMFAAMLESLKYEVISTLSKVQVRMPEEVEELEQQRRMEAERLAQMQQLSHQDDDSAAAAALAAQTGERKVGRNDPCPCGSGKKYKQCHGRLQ
Chromo domain-containing protein 1 (Saccharomyces cerevisiae (strain ATCC 204508 / S288c) (Baker's yeast)), sequence (P32657 whole entry, the tested form may be a part): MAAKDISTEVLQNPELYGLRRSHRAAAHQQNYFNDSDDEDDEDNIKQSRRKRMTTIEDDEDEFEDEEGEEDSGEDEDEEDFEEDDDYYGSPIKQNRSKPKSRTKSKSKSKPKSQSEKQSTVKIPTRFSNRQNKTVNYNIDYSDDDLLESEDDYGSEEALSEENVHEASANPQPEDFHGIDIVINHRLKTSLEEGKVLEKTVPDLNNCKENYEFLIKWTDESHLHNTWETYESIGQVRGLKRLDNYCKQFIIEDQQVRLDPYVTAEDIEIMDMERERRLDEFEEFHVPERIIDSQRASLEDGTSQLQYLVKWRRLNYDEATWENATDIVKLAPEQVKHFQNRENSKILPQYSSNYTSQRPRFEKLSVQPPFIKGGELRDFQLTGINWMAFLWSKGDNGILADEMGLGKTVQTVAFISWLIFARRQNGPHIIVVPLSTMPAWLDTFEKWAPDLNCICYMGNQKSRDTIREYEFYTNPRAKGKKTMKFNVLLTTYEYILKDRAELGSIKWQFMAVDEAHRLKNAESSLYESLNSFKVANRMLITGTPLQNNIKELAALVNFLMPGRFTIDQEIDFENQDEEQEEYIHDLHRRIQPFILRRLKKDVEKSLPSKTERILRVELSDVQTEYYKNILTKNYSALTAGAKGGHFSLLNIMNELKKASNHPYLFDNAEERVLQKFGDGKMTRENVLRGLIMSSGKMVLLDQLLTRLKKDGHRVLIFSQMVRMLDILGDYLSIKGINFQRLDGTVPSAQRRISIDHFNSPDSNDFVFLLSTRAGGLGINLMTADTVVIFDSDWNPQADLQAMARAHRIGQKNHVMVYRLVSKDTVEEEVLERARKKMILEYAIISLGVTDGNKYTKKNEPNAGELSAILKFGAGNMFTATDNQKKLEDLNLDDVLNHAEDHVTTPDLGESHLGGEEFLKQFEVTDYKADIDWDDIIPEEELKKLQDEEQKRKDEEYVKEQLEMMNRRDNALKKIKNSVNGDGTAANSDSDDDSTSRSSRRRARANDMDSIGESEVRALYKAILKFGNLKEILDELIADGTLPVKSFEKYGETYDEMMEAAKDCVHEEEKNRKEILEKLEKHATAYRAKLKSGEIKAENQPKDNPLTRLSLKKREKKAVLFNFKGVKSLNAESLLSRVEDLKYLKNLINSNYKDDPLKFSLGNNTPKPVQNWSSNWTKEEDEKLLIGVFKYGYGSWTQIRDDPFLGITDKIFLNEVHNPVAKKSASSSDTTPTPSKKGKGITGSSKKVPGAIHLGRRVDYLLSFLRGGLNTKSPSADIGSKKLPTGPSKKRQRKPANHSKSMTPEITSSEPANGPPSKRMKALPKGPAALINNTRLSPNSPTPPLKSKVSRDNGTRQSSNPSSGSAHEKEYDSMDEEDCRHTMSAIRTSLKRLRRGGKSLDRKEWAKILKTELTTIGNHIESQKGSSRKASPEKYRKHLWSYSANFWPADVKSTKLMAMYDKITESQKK
Sialic acid-binding Ig-like lectin 9 (Homo sapiens), sequence (Q9Y336 whole entry): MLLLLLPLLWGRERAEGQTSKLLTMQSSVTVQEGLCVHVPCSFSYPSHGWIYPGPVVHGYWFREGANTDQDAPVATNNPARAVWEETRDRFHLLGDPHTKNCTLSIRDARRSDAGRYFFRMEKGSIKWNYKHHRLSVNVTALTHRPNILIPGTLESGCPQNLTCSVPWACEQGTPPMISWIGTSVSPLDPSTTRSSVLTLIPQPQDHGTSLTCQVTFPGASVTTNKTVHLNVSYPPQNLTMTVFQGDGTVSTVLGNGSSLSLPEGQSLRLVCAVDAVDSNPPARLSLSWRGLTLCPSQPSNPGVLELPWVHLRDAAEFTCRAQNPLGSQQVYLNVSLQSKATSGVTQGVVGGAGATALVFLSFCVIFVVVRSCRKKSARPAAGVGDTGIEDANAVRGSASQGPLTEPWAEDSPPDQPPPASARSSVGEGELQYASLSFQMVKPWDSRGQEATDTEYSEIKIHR

For `O=C(c1cnc(-c2cccs2)s1)N1CCCN2CCCC2C1` (stereo unspecified), the Percent Effect in assay [1] was -2%; in assay [2], 5.41%; in assay [3] it was -8.71%; in assay [4] it was -6.92%; in the assay with Trypanosoma cruzi it was -2.36%; in assay [5], -16%. The Percent Effect in assay [6] is 12.6%; in the assay listed under Homo sapiens, -1.67%; in [7] it was 4.43%; in assay [8], 23.5%; in assay [9] it was -7.67%.

For the molecule `CS(=O)(=O)NC1CCN(C(=O)NCCNc2ccccn2)CC1`, the Percent Effect in [1] is -6.26%; in assay [2] it was 10.8%; in assay [3] it was 0.725%; in [4], -1.36%; in the assay on Trypanosoma cruzi it was -10.7%; in [5], 3.14%. For the same molecule, the Percent Effect in [6] was 4.85%; in the assay listed under Homo sapiens, 14.7%; in assay [7], -0.99%; in assay [8], 1.22%; in assay [9], -1.89%.

`COc1ccc(NC(=O)N2CCCC2c2ccco2)cc1OC` (stereo unspecified): the Percent Effect in assay [1] was 0.301%; in assay [2] it was 13%; in assay [3] it was 7.21%; in assay [4] it was -3.22%; in the assay on Trypanosoma cruzi, -4.24%; in assay [5] it was -0.645%. For the same molecule, the Percent Effect in [6] is 9.57%; in the assay listed under Homo sapiens, 19.6%; in assay [7] it was -5.29%; in assay [8], 14.1%; in assay [9] it was -9.73%.

Regarding `CCS(=O)(=O)N1CCc2ccc(NC(=O)Nc3ccc(F)cc3F)cc21`, the Percent Effect in assay [1] is -3.73%; in assay [2], 7.79%; in assay [3] it was 2.67%; in [4], -0.508%; in the assay on Trypanosoma cruzi, 8.58%; in assay [5], -3.23%. Further, the Percent Effect was 23% in assay [6]; -1.71% in the assay listed under Homo sapiens; -2.12% in assay [7]; 6.41% in [8]; -9.26% in assay [9].

For `COCCN1CCc2cc(C(=O)N(C)C)c(NC(C)C)nc2CC1`, the Percent Effect in assay [1] was -0.676%; in assay [2], 8.11%; in assay [3], -3.33%; in [4], -5.3%; with Trypanosoma cruzi, -2.25%; in assay [5], 0.248%. Besides, the Percent Effect was 0.429% in [6]; -3.78% in the assay listed under Homo sapiens; -10.8% in assay [7]; 3.7% in [8]; -3.16% in assay [9].

As for `Cc1nc(C)n(CC2CN(c3nnc(C)c(C)c3C#N)CCO2)n1` (stereo unspecified), the Percent Effect was -5.18% in [1]; 7.89% in [2]; 1.44% in assay [3]; 6.73% in assay [4]; 1.13% with Trypanosoma cruzi; 2.68% in assay [5]. Further, the Percent Effect in assay [6] came out at 8.52%; in the assay filed under Homo sapiens, 1.18%; in assay [7], 7.35%; in assay [8], 12.2%; in [9], 0.234%.

Consider `COc1ccc(CN2CCCC3(CCN(c4ccsc4)C3=O)C2)cc1` (stereo unspecified), for which the Percent Effect in [1] was -1.81%; in assay [2] it was 0%; in assay [3], 5.65%; in assay [4], 2.16%; with Trypanosoma cruzi, -5.32%; in assay [5] it was 3.96%. For the same molecule, the Percent Effect in assay [6] was 6.78%; in the assay listed under Homo sapiens it was 21.2%; in assay [7] it was 2.13%; in [8] it was 3.85%; in assay [9], -0.303%.

As to `CC(C)n1cc(S(=O)(=O)N2CCCCC2)cn1`, the Percent Effect in assay [1] was -5.5%; in assay [2] it was 14.7%; in [3], -5.08%; in assay [4] it was 14.1%; in the assay with Trypanosoma cruzi, 0.393%; in [5] it was -2.29%. In addition, the Percent Effect in [6] was 15.7%; in the assay filed under Homo sapiens, 2.73%; in assay [7], 6.35%; in [8], 15.4%; in [9], -8.47%.

Turning to `Cc1ccc(C(CNCc2cnn(C(C)C)c2)N2CCOCC2)s1` (stereo unspecified), the Percent Effect in assay [1] was -3.15%; in assay [2], -2.7%; in [3], -0.219%; in [4] it was -2.96%; with Trypanosoma cruzi, -0.391%; in [5], -2.5%. Moreover, the Percent Effect was 11.1% in assay [6]; -8.39% in the assay listed under Homo sapiens; 4.95% in [7]; 1.22% in assay [8]; -6.03% in assay [9].

Consider `Cc1nonc1CC(=O)N1C[C@@H]2CC[C@H](C1)N(Cc1ccccc1)C2=O`, for which the Percent Effect in assay [1] was -5.85%; in [2], -2.7%; in assay [3] it was -1.13%; in [4], 6.66%; in the assay on Trypanosoma cruzi, -4.83%; in assay [5], -2.86%. For the same molecule, the Percent Effect in assay [6] is 6.9%; in the assay listed under Homo sapiens it was 0.776%; in [7], 0.529%; in [8], 2.44%; in assay [9], -2.68%.

Consider `CC(=O)N1CCC(Oc2ccc(Cl)cn2)CC1`, for which the Percent Effect in assay [1] is -1.02%; in assay [2], 5.48%; in assay [3] it was -4.62%; in assay [4] it was 4.94%; with Trypanosoma cruzi, 4.5%; in assay [5], 8.64%. The Percent Effect in assay [6] is 3.19%; in the assay listed under Homo sapiens, 18.8%; in assay [7] it was 3.23%; in assay [8], 7.5%; in assay [9], -4.92%.

For the origin of these results see ChEMBL document CHEMBL3988442, “University of Dundee, Small-Polar-MMV Screening Library” (2021).
